Several values for one entry are separate records, joined by “and”; a condition that tells them apart may be missing. Equal entries are not always repeated. Screen size: about 260,000 compounds; about 1,500 (0.58%) were called active. Inconclusive results (about 5%) are left out. A selection follows. Results with a measured potency or affinity are listed apart. A number with no mark means an inactive call.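 The calls were made as follows: active = inhibition above a set limit at one or more doses, reproduced on every date tested; inconclusive = results disagree between test dates, or hit never tested in dose response; inactive = the rest.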

A word on the inhibition: it is the relative decrease from the control value, in per cent.

The target in this assay is Virion infectivity factor (Human immunodeficiency virus type 1 group M subtype B (isolate BH10)) + Virion infectivity factor (Human immunodeficiency virus type 1 group M subtype B (isolate BRU/LAI)) + Virion infectivity factor (Human immunodeficiency virus type 1 group M subtype B (isolate PCV12)) + Virion infectivity factor (Human immunodeficiency virus type 1 group M subtype B (isolate HXB2)) + DNA dC->dU-editing enzyme APOBEC-3G (Homo sapiens) (UniProt P69720+P69721+P69722+P69723+Q9HC16). Briefly: HIV-1 Vif–A3G interaction blockers – biochemical, TR-FRET, GST-Vif 1-94, biotin-A3G peptide, dose response retest, primary screen (AID 1117319).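 Also: Vif residues 1-94 fused to GST binding biotinylated APOBEC3G peptide 110-148; 0% = full assay without inhibitor and 100% = GST in place of GST-Vif.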 As to conditions: TR-FRET GST-Vif / biotin-A3G peptide binding; active compounds read high.
Consider `CC(=O)Nc1ccccc1S(=O)(=O)CC1CC1(Cl)Cl` (stereo not given), for which the inhibition was 4.64%.
To `CC(=O)Nc1cccc(N(C)C)c1` belongs 6.55%; to `Cc1cc(NS(C)(=O)=O)c(=O)n(Cc2cccc(C(F)(F)F)c2)c1`, 0.67%.
To `CSCC(=O)N1CCCC(CNC(=O)c2ccccc2Cl)C1` (stereo not given) belongs -7.52%.
To `COc1ccc(OCCSc2ncccn2)cc1` belongs -7.11%; to `COC(=O)c1nc(NC(=O)c2ccc(Br)cc2)n[nH]1`, 23.4%.
Regarding `CCOc1ccc(N(C)S(=O)(=O)c2ccc3[nH]cc(C(=O)NCCOC)c(=O)c3c2)cc1`, the inhibition was 0.42%.
Turning to `COc1ccc(-c2c(-c3ccc(O)cc3O)n[nH]c2C)cc1OC`, the inhibition is 6.2%.
To `CCOc1cccc(C2C(C(=O)c3ccc(C)o3)=C(O)C(=O)N2c2nccs2)c1` (stereo not given) belongs -6.71%; to `O=C(N/N=C/c1ccc(OC(=O)c2ccccc2)c([N+](=O)[O-])c1)c1ccc(O)cc1`, 2.33%.
With `CCOC(=O)N=Nc1c2ccccc2c2nc3no[nH]c3nc12`, the inhibition was 8.41%.
The figure for `Cc1ccc2cc(CN(C(=O)c3ccco3)c3cccc(C)c3C)c(=O)[nH]c2c1` is -8.5%; for `C#Cc1ccc([C@@H]2C=C(C(=O)OCC=C)O[C@H](OCc3ccc(CO)cc3)C2)cc1` it is 6.58%; for `N#C/C(=C\c1ccc(-c2ccc(C(=O)O)cc2)o1)C(=O)Nc1ccc(F)cc1` it is 15.6%.
`COc1ccc(/C=C(\C#N)C(=O)Nc2ccc3[nH]c(=O)[nH]c3c2)cc1`: the inhibition was 11.7%.
The figure for `COc1ccc(NC(=O)/C(C#N)=C/c2ccc3c(c2)n(C)c(=O)n3C)cc1` is 1.72%.
To `N#C/C(=C/c1ccc(F)cc1)C(N)=S` belongs -0.15%; to `N#C/C(=C/c1ccc(Br)o1)C(N)=O`, 10.3%; to `CCOCCCNC(=O)/C(C#N)=C/c1ccc([N+](=O)[O-])o1`, 26.7%.
`Cc1ccc(NC(=O)/C(C#N)=C/c2ccc(Sc3nc(C)cc(C)n3)o2)cc1`: the inhibition was -1.36%.
Take `COc1ccc(NC(=O)c2ccc(Br)o2)cc1`: the inhibition is 6.22%.
The figure for `CC(=O)OC12CC3CC(C1)C(=NO)C(C3)C2` is -2.41%; for `COc1ccc(Cn2cnc3c(NS(C)(=O)=O)c(C)c(C)cc32)cc1` it is -0.98%.
As to `Cc1ccc(-c2nc(CS(=O)CC(=O)NCCN3CCCCCC3)c(C)o2)cc1` (stereo not given), the inhibition is -1.41%.
The figure for `COc1ccc(-n2c(SCC(=O)Nc3ccc(C(=O)O)cc3)nnc2-c2ccccc2)cc1OC` is 4.7%; for `O=C(N/N=C/c1cc(Br)c(O)c(Br)c1)c1cccnc1` it is -0.54%; for `Cc1cc(C)cc(NC(=O)c2ccc(NC(=O)C3C4CC5OC(=O)C3C5C4)cc2)c1` (stereo not given) it is -3.35%.
Take `CCn1c(C)nnc1SCC(=O)Nc1cccc(C(F)(F)F)c1`: the inhibition was -2.71%.
To `CN(C(=O)c1ccc(C#N)cc1)c1nnc(-c2ccccn2)s1` belongs -7.43%; to `CCc1ccc2nc3c(c(C(=O)O)c2c1)CCC3`, 23.1%.
In the case of `Cc1ccc2nc3c(c(C(=O)O)c2c1)CCC3`, the inhibition is 32.8%.
On to `Cc1c(C(=O)O)sc(=S)n1CCOc1ccccc1`, for which the inhibition was 5.91%.
The figure for `O=C(CCN1CCN(S(=O)(=O)c2ccc(Cl)cc2)CC1)Nc1ccc(F)cc1` is 1.22%.
The figure for `COc1cccc(C=Nc2ccccc2C#N)c1O` is 14.7%.
The figure for `Cc1cc(O)c(C(C)C)cc1N=Cc1ccccc1O` is -2.17%; for `Cc1cc(O)c(C(C)C)cc1N=Cc1ccc(N(C)C)cc1` it is 12.6%.
`Cc1cc(O)c(C(C)C)cc1N=Cc1ccccc1[N+](=O)[O-]`: the inhibition is -2.95%.
To `O=C(CC(O)(c1ccccc1)c1ccccc1)Nc1ccccn1` belongs -5.64%; to `O=C1Nc2ccccc2C(=O)C1(Cl)Cc1ccccc1` (stereo not given), 2.05%; to `Cc1ccc(OCC(=O)OCc2nc3scc(-c4ccccc4)c3c(=O)[nH]2)cc1C`, -11.5%.
Regarding `Cn1c(=O)c2c(nc(SCCCC#N)n2Cc2ccccc2F)n(C)c1=O`, the inhibition is 5.84%.
To `Cn1c(=O)c2c(nc(SCc3nn[nH]n3)n2Cc2ccccc2F)n(C)c1=O` belongs 26.4%.
Take `Cc1ccccc1-n1cnc2cc(NCc3cccs3)ccc21`: the inhibition was 4.79%.
Regarding `COc1ccccc1-n1cnc2cc(NCc3ccccc3O)ccc21`, the inhibition is 5.69%.
The figure for `COc1ccc(CC(=O)Nc2ccc(S(=O)(=O)Nc3cc(C)nc(C)n3)cc2)cc1OC` is -3.26%; for `CC(C)c1ccc(CCNC(=O)CCNC(=O)c2ccc(Br)cc2)cc1` it is -4.69%; for `Oc1ccccc1C=NCC(O)c1ccccc1` (stereo not given) it is 22%.
The figure for `Oc1cccc(C=NCc2ccccc2)c1` is -4.5%; for `COc1cccc(C=NCC(C)N=Cc2cccc(OC)c2O)c1O` (stereo not given) it is 1.39%; for `Oc1c(Br)cc(Br)cc1C=NCc1ccccc1` it is -9.44%.
The figure for `COC(=O)c1ccc(C2C(Oc3ccccc3)C(=O)N2CCc2ccc(F)cc2)cc1` (stereo not given) is -5.73%.
For `C=CCN(C(=O)CCS(=O)(=O)c1cccc2nsnc12)c1ccccc1`, the inhibition is -10%.
To `Cc1ccc(NC(=O)CN2C(=O)NC(C)(c3ccc(Cl)cc3)C2=O)cc1S(=O)(=O)N1CCOCC1` (stereo not given) belongs 19.2%; to `CC(=O)c1ccc(S(=O)(=O)Nc2ccc(C(=O)NCC(c3cccs3)N3CCOCC3)cc2)cc1` (stereo not given), 3.75%.
The figure for `CC1(C)Cc2cccc(OCC(=O)N3CCN(c4ccccc4F)CC3)c2O1` is -1.24%; for `c1ccc(N(c2ccccc2)c2nc(-n3ccnc3)nc(-n3ccnc3)n2)cc1` it is -4.38% and -2.66%; for `CN(c1ccccc1)c1nc(-n2ccnc2)nc(-n2ccnc2)n1` it is -3.98%.
As to `O=C(NCCC1=CCCCC1)c1ccc2c(=O)n3c(nc2c1)CCCCC3`, the inhibition was -3.44%.
On to `Cc1cc(C)nc(N2CCCC(C(=O)NCc3ccc4c(c3)OCO4)C2)n1` (stereo not given), for which the inhibition is -5.32%.
To `COc1cc(C)c(NC(=O)COc2cccc3c2OC(C)(C)C3)cc1OC` belongs -1.98%.

The values above are taken from PubChem BioAssay AID1117319 (Southern Research Institute, 2015).
